# Source: PubChem BioAssay (National Center for Advancing Translational Sciences (NCATS))
# HT1080 IDH1KD tx – HT-1080 IDH1 knockdown cell toxicity (counter line); AID 686971; Potency, µM (doses to about 46.1 µM), for inactives: at the highest dose activity, negative = toxicity, most hits filed as cytotoxic; HT-1080 IDH1 knockdown viability, ATP luminescence, 48 h; hit rate 2% among 360,000;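 further: 0% = DMSO wells and -100% = cell-free medium wells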
#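 HT-1080-IDH1KD cells (IDH1 knocked down), 750/well in RPMI with 5% FBS, treated with compound 48 h at 37 degrees C. Viability by CellTiter-Glo luminescence, normalised to DMSO and no-cell wells; concentration-response curves classed.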
# HT1080NT lethal – kills 2HG-producing HT-1080-NT fibrosarcoma cells; HT-1080-NT fibrosarcoma viability, CellTiter-Glo ATP luminescence, 48 h; Potency, µM (series often up to 46.1 µM), for the others: top-dose activity, negative = less viability, hits mostly cytotoxic; hit rate 1.6% among 360,000; AID 686970;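 further: NT is the 2HG producing partner of a matched IDH1 knockdown line; 0% = DMSO-treated cells and -100% = media-only wells without cells; nearly all actives have a fitted effect of over 55% in size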
#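 Viability by CellTiter-Glo luminescence after 48 h compound exposure at 37C of HT-1080-NT cells (750/well, RPMI, 5% FBS). % activity scaled between DMSO wells and medium-only wells, then curve-fitted and categorized by curve class.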
# DT40 TDP1 no CPT – qHTS for Inhibitors of human tyrosyl-DNA phosphodiesterase 1 (TDP1): qHTS in cells in absence of CPT | DT40 Tdp1-/- hTDP1 cells, no CPT, ATP luminescence, 48 h | Potency, µM (series often up to 46.2 µM), for inactives: top-dose activity change, negative = growth inhibition, most hits filed as inhibitors | hit rate 15% among 420,000; further: nearly all actives have a fitted effect of over 55% in size
#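 Compound effects on proliferation are scored in DT40 Tdp1-/-;hTDP1 cells in the absence of CPT. ATP levels (CellTiter-Glo luminescence) are recorded after a ≥48 hr, 37 °C incubation.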
# KB-V1 cytotox – kills drug-selected multidrug resistant KB-V1 cells; Potency, µM (series often up to 46.1 µM), actives largely listed as cytotoxic; KB-V1 MDR cells viability, CellTiter-Glo, 72 h; hit rate 3.4% among 400,000; further: nearly all actives have a fitted effect of over 60% in size
#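 Drug-selected KB-V1 cells, grown in DMEM lacking phenol red with 10% FBS, receive compound titrations; after three days at 37 degrees C, surviving cell ATP is quantified by CellTiter-Glo luminescence and responses normalized and curve-fitted.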
# DT40 TDP1 CPT – growth inhibition of DT40 Tdp1-/-;hTDP1 cells with camptothecin (screen for TDP1 inhibitors); chicken DT40 Tdp1-/-;hTDP1 cells + 20 nM CPT, ATP luminescence, 48 h; Potency, µM (highest dose often 46.2 µM), inactives show top-dose activity change, negative = growth inhibition, hits mostly inhibitors; hit rate 12% among 420,000; AID 686979; further: nearly all actives have a fitted effect of over 55% in size
#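 Chicken DT40 Tdp1-/- cells complemented with human TDP1, 400 cells/well, exposed to compounds plus 20 nM camptothecin for at least 48 h at 37 C; viability read as ATP content by CellTiter-Glo luminescence.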
# KB-3-1 cytotox – kills parental KB-3-1 adenocarcinoma cells; KB-3-1 viability, CellTiter-Glo ATP luminescence, 72 h; Potency, µM (series often up to 46.1 µM), hits mostly cytotoxic; hit rate 1.4% among 400,000; further: nearly all actives have a fitted effect of over 60% in size
#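 Parental KB-3-1 viability, qHTS format: 72 h compound exposure, 37 °C; CellTiter-Glo; media-only wells and DMSO plates as controls; concentration-effect fits on corrected data.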
# * marks the source's active call; other numbers are inactive results; i = inactive; ? = inconclusive; · = no result given; ! = repeats disagree; [ ] = dose if it differs, or a comment. In the library only some 19% were active in any assay of this set; here they are far more common. The call rests on the fitted dose curve; in most records, active means well fitted curve in the direction sought with a large enough effect; inconclusive means small, poorly fitted or top-dose-only effect, or another doubt; inactive means no such curve, though single readings can be large; an effect the other way counts as inactive or inconclusive. Unless noted, on the % scale 0 is the no-effect control and ±100 the full control effect; potency means the concentration at half of the fitted maximal effect.
SMILES,HT1080 IDH1KD tx,HT1080NT lethal,DT40 TDP1 no CPT,KB-V1 cytotox,DT40 TDP1 CPT,KB-3-1 cytotox
S=C1NCC(c2ccccc2)S1 (configuration not stated),0%,2%,-21%,i,-45%,i
COc1cc(C2=NOC(C(=O)NCc3ccc(F)cc3)C2)cc(OC)c1OC (configuration not stated),0.71µM*,1.1µM*,0.58µM*,1.5µM*,0.82µM*,1.5µM*
Cc1cccc(CN2CCN(CC(=O)NCCc3ccc(Cl)cc3)C2=O)c1,·,·,?,i,-13%,i
C=CCN=C1NN=C(c2cc(C)n(CCOC)c2C)CS1,8%,9%,-2%,i,-7%,i
COc1ccccc1C(=O)C1CCCN(C(=O)CCC(=O)c2ccccc2)C1 (configuration not stated),2%,4%,29µM*,?,10µM*,i
CC1=C(C(=O)Nc2ccccc2C)C(c2ccccn2)n2nc(SCc3ccccc3F)nc2N1 (configuration not stated),·,·,10µM*,·,6.5µM*,·
CCOc1ccc(-c2n[nH]c(=S)n2Cc2ccccc2)cc1,0%,-3%,21µM*,i,?,i
CCc1ccccc1NC(=O)CCC(=O)N1CC(C)Oc2ccc(C)cc21 (configuration not stated),·,·,?,i,?,i
COC(=O)c1ccc(Oc2ccc(C(F)(F)F)cn2)cc1,19%,?,-13%,i,1%,i
CCc1ccc(CNC(=O)c2ccc3c(c2)c(C)c(C)n3Cc2ccccc2)cc1,·,·,?,i,18µM*,i
C[C@@]12C(=O)N(Cc3ccccc3)CC(=O)N1[C@H]1c3cc(Cl)ccc3OC[C@@H]1[C@@H]2c1ccccc1,-5%,-7%,18µM*,i,?,i
O=C(CSc1nccn1-c1ccc(F)cc1)Nc1nc2ccccc2s1,·,·,-16%,·,-1%,·
Cc1nn(CC(=O)N2CCC(C)CC2)c(=O)c2cc3sccc3n12,·,·,-28%,i,-14%,i
COc1cc(CNC(C)(C)CO)cc(Br)c1OCc1ccc(Cl)cc1Cl,16µM*,16µM*,?,18µM*,?,?
N#C/C=C(/N)N1CCN(c2ccc(Cl)c(Cl)c2)CC1,-9%,-4%,16µM*,i,?,i
Cc1c(CCO)sc[n+]1CCc1ccccc1,·,·,7%,i,?,i
CN(c1ccccc1)S(=O)(=O)c1ccc(Cl)c(C(=O)NC2=NCCS2)c1,0%,-3%,?,i,?,?
CC(=O)Nc1cc(-c2cccc(F)c2)cn2c(-c3ccc(F)cc3)cnc12,-29%,?,23µM*,i,?,i
COCCCNC(=O)c1oc2c(c1C)-c1nn(Cc3ccccc3Cl)cc1CC2,·,·,18µM*,·,?,·
O=C(NCC1CCCO1)C(c1cccs1)N(Cc1ccccc1Cl)C(=O)c1ccc(-c2ccccc2)[nH]1 (configuration not stated),?,-19%,23µM*,4.1µM*,?,i
O=C(CSc1nnc(-c2ccc(Cl)cc2)n1Cc1ccco1)Nc1ccc2c(c1)OCCO2,?,-23%,?,4.1µM*,?,i
CC1(NC(=O)CC(c2ccccc2)(c2ccccc2)c2ccccc2)CCN(CCCc2ccccc2)C1=O (configuration not stated),?,?,21µM*,i,23µM*,i
CCOC(=O)N1CCN(C(=O)C[C@@H]2C[C@@]3(C(=O)OCC)CCC=C3N(CCC3=CCCCC3)C2=O)CC1,14%,19%,?,?,?,i
CC(C)(C)n1cnc2cc(NCc3ccc(Br)cc3)ccc21,-27%,-10%,?,i,?,i
COc1ccc(-c2nnn(CC(=O)N(C3CCCCC3)C(C)C(=O)NC3CCCC3)n2)cc1OC (configuration not stated),1%,7%,?,2.6µM*,?,i
SMILES,HT1080 IDH1KD tx,HT1080NT lethal,DT40 TDP1 no CPT,KB-V1 cytotox,DT40 TDP1 CPT,KB-3-1 cytotox
C=C(C)C1COc2cc3oc(=O)ccc3cc2O1 (configuration not stated),·,·,-12%,·,-8%,·
CCCN1C(=O)/C(=C/c2ccc(N3CCCC3)c(C)c2)NC1=S,-8%,-11%,21µM*,?,16µM*,?
COC1=CC(=O)OC(c2cccc(C(F)(F)F)c2)C1 (configuration not stated),-10%,-10%,14%,i,7%,i
COc1ccc(OC)c(CN2CCN(C(=O)c3cccc(S(=O)(=O)Nc4ccc(F)cc4)c3)CC2)c1,-7%,1%,?,15µM*,?,?
Cc1ccc(-c2csc(NCCn3c(C)nc4cc(C(F)(F)F)ccc43)n2)cc1,-8%,-4%,?,i,?,i
Cc1ccc(S(=O)(=O)N(Cc2ccccc2)Cc2ccco2)cc1,-6%,-4%,?,i,9.2µM*,i
CN(C)S(=O)(=O)c1cccc(NC(=O)c2ccc3c(c2)OCCO3)c1,-1%,2%,15µM*,i,15µM*,i
CN1CCc2c(sc3c2c(=O)n(-c2ccccc2)c2nnc(SCc4ccc(Cl)cc4)n32)C1,3%,6%,?,i,13µM*,?
Cc1ccc2oc(-c3ccc(C)c(NC(=O)COc4ccc(Cl)cc4)c3)nc2c1,·,·,-16%,i,-29%,i
C#CCOc1c(Br)cc(C2C(C(=O)OC)=C(C)NC3=C2C(=O)c2ccccc23)cc1OCC (configuration not stated),·,·,5.8µM*,?,?,4.6µM*
